This is an account of results in PubChem BioAssay AID1851 (National Center for Advancing Translational Sciences (NCATS), 2009).

Where “and” joins values, the source holds several entries; their conditions need not be identical. Equal entries are not always repeated. Among all 16,000 compounds or so, about 5,700 (36%) were called active. About 24% were inconclusive and are not listed. The list shows a part of the results. A number with no mark means an inactive call. Calls come from the whole dose curve; as a rule, active = well fitted curve in the direction sought with a large enough effect; inconclusive = small, poorly fitted or top-dose-only effect, or effect the other way; inactive = no such curve, though single readings can be large or run the other way.
% is set by controls: 0 for no effect and ±100 for the full control effect.

For this assay, the target named is Cytochrome P450 1A2 (Homo sapiens) (UniProt P05177). Briefly: Cytochrome panel assay with activity outcomes. The conditions noted are these: recombinant CYP, pro-luciferin dealkylation, luminescence, p450-cyp1a2; series mostly up to 57.1 µM; activity, negative = inhibition: at the top concentration.
Chain of Cytochrome P450 1A2 (Homo sapiens) (P05177 whole entry, looked up): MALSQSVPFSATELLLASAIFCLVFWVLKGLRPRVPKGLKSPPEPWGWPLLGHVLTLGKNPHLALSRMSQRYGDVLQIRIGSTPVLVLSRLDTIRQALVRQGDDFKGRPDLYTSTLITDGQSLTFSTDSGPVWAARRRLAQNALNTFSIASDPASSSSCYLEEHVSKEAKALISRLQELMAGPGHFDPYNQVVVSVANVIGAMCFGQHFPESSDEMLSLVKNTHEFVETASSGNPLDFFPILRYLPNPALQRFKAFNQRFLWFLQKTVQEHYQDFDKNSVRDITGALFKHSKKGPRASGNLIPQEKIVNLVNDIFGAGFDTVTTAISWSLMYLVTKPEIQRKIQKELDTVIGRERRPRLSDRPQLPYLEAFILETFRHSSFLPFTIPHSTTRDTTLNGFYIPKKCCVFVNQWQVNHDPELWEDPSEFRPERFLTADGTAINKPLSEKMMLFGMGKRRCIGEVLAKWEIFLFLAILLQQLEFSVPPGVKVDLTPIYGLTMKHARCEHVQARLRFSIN
For `CCC/C=C(\CCC)C(NS(=O)(=O)c1ccc(C(F)(F)F)cc1)c1ccc(C(=O)OC)cc1` (centres undefined), the “activity, negative = inhibition” value was -13.6%.
For `CCC/C=C(\CCC)C(NC(=O)OCC(C)C)c1ccc(C(=O)OC)cc1` (centres undefined), the half-maximal activity concentration (AC50) is 15800 nM (active).
For `CCC/C=C(\CCC)C(NS(=O)(=O)CC12CCC(CC1=O)C2(C)C)c1ccc(C(=O)OC)cc1` (centres undefined), the “activity, negative = inhibition” value is -13.8%.
Regarding `CCC/C=C(\CCC)C(NS(=O)(=O)c1cccs1)c1ccc(C(=O)OC)cc1` (centres undefined), the AC50 is 12600 nM (active).
For the compound `CCC/C=C(\CCC)C(NC(=O)Oc1ccc(F)cc1)c1ccc(C(=O)OC)cc1` (centres undefined), the “activity, negative = inhibition” value was -12.3%.
As for `CCC/C=C(\CCC)C(NC(=O)c1cccs1)c1ccc(C(=O)OC)cc1` (centres undefined), the AC50 is 5010 nM (active).
On to `CCC/C=C(\CCC)C(NC(=O)c1ccc(C(=O)OC)cc1)c1ccc(C(=O)OC)cc1` (centres undefined), for which the “activity, negative = inhibition” value is -19.2%.
On the same count and under the same terms, next, `CCC/C=C(\CCC)C(NC(=O)c1ccc(C(F)(F)F)cc1)c1ccc(C(F)(F)F)cc1` (centres undefined): -16.4%; `CCC/C=C(\CCC)C(NC(=O)C(C)(C)C)c1ccc(C(=O)OC)cc1` (centres undefined): -14%.
For the compound `CCOC(=O)c1sc(NC(=O)CSc2n[nH]c(-c3ccc(Cl)cc3Cl)n2)c(C#N)c1C`, the concentration at half-maximal activity (AC50) is 14100 nM (active).
On to `COc1ccc(O[C@H]2C=C[C@@H](c3ccccc3)O[C@H]2CO/N=C2/[C@H]3O[C@@H]3[C@@H](O)[C@H]3[C@H]2CCn2c(=O)n(-c4ccccc4)c(=O)n23)cc1`, for which the activity, negative = inhibition was 12.3% [at 11.4 µM].
The same measure, in the same setting: as for `O=C1C=C(Nc2nc(C(=O)O)cc(=O)[nH]2)c2ccccc2C1=O`, the figure is -15.8% [at 2.29 µM]; as for `CCN1CNC(=S)N(c2cc(C)ccc2C)C1`, 6.32%; as for `N#[N+]c1ccc(Nc2ccccc2)cc1`, -12.6% [at 11.4 µM].
On to `O=C1SC(c2ccccc2)=C/C1=C\N1CCCCC1`, for which the AC50 is 1000 nM (active).
Regarding `Cc1nc2cnc(N3CCN(C)CC3)nc2n(Cc2ccc(F)cc2)c1=O`, the “activity, negative = inhibition” value was -13.1%.
Consider `COC(=O)CC1C(=O)NCCN1C(=O)Nc1ccc(Cl)cc1` (centres undefined), for which the “activity, negative = inhibition” value is -14.1%.
The same measure, in the same setting: as for `COc1ccc(O[C@H]2C=C[C@@H](c3ccccc3)O[C@@H]2CO/N=C(\C)CCN2CCc3nc(-c4ccccc4)c(-c4ccccc4)cc3C2)cc1`, the figure is -6.98% [at 11.4 µM].
In the case of `COC(=O)Nc1ccc2[nH]cc(CCNC(C)=O)c2c1`, the AC50 was 316 nM (active).
Still for that read-out and setting: as for `Cc1onc(-c2c(Cl)cccc2Cl)c1C(=O)Nc1ccc2c(c1)OCO2`, the figure is 3160 nM (active); as for `FC(F)(F)c1cccc(NC(=S)Nc2cccc(Cl)c2)c1`, 5010 nM (active).
For `CCNCc1cc(OCC)c(OCC(=O)NCCc2ccccc2)cc1Cl`, the half-maximal activity concentration (AC50) is 1780 nM (active).
Still for that read-out and setting: as for `COc1ccccc1CNc1nc(-c2ccc3c(c2)OCO3)nc2ccccc12`, the figure is 631 nM (active).
Same read-out and setting: next, `CC(=O)Nc1ccc(-c2nnc(SCC(=O)c3ccc4c(c3)Cc3ccccc3-4)n2C)cc1`: 11200 nM (active); `N#Cc1ccc(-c2ccccc2)nc1SCC(=O)c1cccc(Cl)c1`: 2000 nM (active).
Consider `COc1ccccc1CNc1nc(-c2ccc(N(C)C)cc2)nc2ccccc12`, for which the AC50 was 2510 nM (active).
On the same count and under the same terms, next, `O=c1c(-c2nc3ccccc3s2)cccn1Cc1ccccc1`: 1780 nM (active).
As to `CNc1nc(-c2cccc(NS(C)(=O)=O)c2)nc2ccccc12`, the concentration at half-maximal activity (AC50) was 398 nM (active).
For `CCOC(=O)C1CCCN(C(=O)C2CCN(S(=O)(=O)N3CCC4(CC3)OCCO4)CC2)C1` (centres undefined), the “activity, negative = inhibition” value was -7.11%.
Turning to `Cc1cccc(C(=O)N/N=C/c2ccc(OCC(=O)N3CCCCC3)cc2)c1`, the “activity, negative = inhibition” value is -9.71%.
Take `O=C(Nc1ccccn1)c1ccco1`: the AC50 is 11200 nM (active).
The same measure, in the same setting: as for `COc1ccc(-c2cc(C(F)(F)F)nc(SCc3cccc(C(=O)O)c3)n2)cc1`, the figure is 7080 nM (active).
In the case of `Cc1cc2c(nc1C)CCCN2C[C@H](O)CN1CCCc2nc(-c3ccc(Br)cc3)ccc21`, the activity, negative = inhibition is 3.9% [at 11.4 µM] and 2.86% [at 11.4 µM].
For the compound `C=CCN(CC=C)C(=S)NC(=O)c1ccc(OC)c(Br)c1`, the AC50 was 562 nM (active).
Take `COCCn1c(=O)c(-c2cccs2)nc2cnc(OC)nc21`: the AC50 was 2510 nM (active).
`COc1ccc(CNC(=O)c2csc(Cc3ccc(OC)cc3)n2)cc1`: the AC50 is 14100 nM (active).
The same measure, in the same setting: next, `Cc1cccc(Nc2ccccc2C(=O)O)c1C`: 5010 nM (active).
In the case of `NC(N)=Nc1nc2ccc([N+](=O)[O-])cc2[nH]1`, the AC50 was 3160 nM (active).
In the case of `CC12CS(=O)(=O)CC1SC(=S)N2c1ccccn1` (centres undefined), the “activity, negative = inhibition” value is -6.29%.
Turning to `COc1cccc(-c2[nH]nc3c2C(c2ccc(C)o2)C(C#N)=C(N)O3)c1` (centres undefined), the AC50 is 1580 nM (active).
As for `COc1ccc(NC(=O)/C(=C\c2cc(OC)c(OC)cc2[N+](=O)[O-])NC(=O)c2ccccc2)cc1`, the “activity, negative = inhibition” value was 9.17%.
Take `CC1CCCC(NC(=O)CCn2c(=O)oc3ccccc32)C1C` (centres undefined): the “activity, negative = inhibition” value was -15.5%.
Consider `CCOC(=O)N/N=C1/C[C@@H](O)[C@@H](O)[C@@H]2[C@@H]3C(=O)N(CC)C(=O)[C@H]3CC[C@@H]12`, for which the activity, negative = inhibition is -5.68% [at 11.4 µM].
`CCN1CCCC1CNC(=O)C(=O)Nc1ccccc1OC` (centres undefined): the “activity, negative = inhibition” value was -28.2%.
On to `CSc1nnc(-c2cc3c(-c4ccccc4)nn(C)c3s2)n1C`, for which the AC50 was 501 nM (active).
For `Cc1ccc(Cn2ccc(NC(=O)c3cc4nc(-c5ccco5)cc(C(F)(F)F)n4n3)n2)cc1`, the “activity, negative = inhibition” value is -7.6%.
`CC(C)(C)CC(C)(C)c1ccc(OCOCCOCCO)c(Cc2cc(C(C)(C)CC(C)(C)C)cc(Cc3cc(C(C)(C)CC(C)(C)C)ccc3OCOCCOCCO)c2OCOCCOCCO)c1`: the activity, negative = inhibition is -3.71% [at 25.6 µM].
Turning to `CC(C)CN1CCCC2(CCN(C(=O)c3cccc(F)c3)CC2)C1`, the “activity, negative = inhibition” value is 7.46%.
Still for that read-out and setting: as for `CCCn1nc2cc(C(=O)NCc3ccc4c(c3)OCO4)ccc2c1OCC`, the figure is -29.7%.
Consider `COc1ccc(Nc2nnc(-c3ccc(N4CCOCC4)c([N+](=O)[O-])c3)c3ccccc23)cc1`, for which the “activity, negative = inhibition” value was -12.2%.
For the compound `COC(=O)N1CCC2(CC1)CCN(c1ncccn1)CC2`, the “activity, negative = inhibition” value was 6.95%.
Turning to `COc1cc(CNC2CCCC2)cc(Cl)c1OCc1ccccc1Cl`, the AC50 is 708 nM (active).
With `COc1ccc(-c2nc3cnc(N4CCNCC4)nc3n(Cc3ccc(F)cc3)c2=O)cc1`, the “activity, negative = inhibition” value was -6.24%.
Consider `CC(C)CO/N=C1/C[C@@H](O)[C@@H](O)[C@@H]2[C@@H]3C(=O)N([C@@H](C)c4ccccc4)C(=O)[C@H]3CC[C@H]12`, for which the activity, negative = inhibition is 4.53% [at 11.4 µM].
The same measure, in the same setting: next, `Cn1c(=O)c2c(nc(NCCNc3nc4c(c(=O)n(C)c(=O)n4C)n3C)n2C)n(C)c1=O`: -0.53% [at 11.4 µM]; `Nc1nc(SCC(=O)Nc2ccccc2Sc2ccc(Cl)cc2)n[nH]1`: 9.65%.
`Cc1cc(C)c(C(N)=O)c(NC(=O)Nc2ccccc2)n1`: the AC50 was 3160 nM (active).
As to `CCC(CC)C(=O)Nc1ccc(C)c(O)c1`, the AC50 is 12600 nM (active).
For `Cc1cc(/C=N/n2cnnc2)c(C)n1-c1ccc(OCc2ccccc2F)cc1`, the AC50 is 12600 nM (active).
As for `CO[C@@H]1COC(=O)[C@H](COCc2ccccc2)NC(=O)C/C=C\[C@@H](C)[C@H](OC)COC(=O)[C@@H](C)NC(=O)C/C=C\[C@H]1C`, the activity, negative = inhibition was 3.31% [at 11.4 µM].
Same read-out and setting: as for `Cc1ccc(S(=O)(=O)N=Nc2c(O)[nH]c3cc(O)c(C(=O)O)cc23)cc1`, the figure is -15.8% [at 2.29 µM].
As for `COCC(=O)N1CCC2(CCCN(Cc3nccs3)C2)CC1`, the “activity, negative = inhibition” value is 2.83%.
Same read-out and setting: next, `CCN(CC)C(=O)C1CCN(S(=O)(=O)c2ccc3oc4ccccc4c3c2)CC1`: -25.6%.
In the case of `O=P(O)(O)O[C@@H]1O[C@H](CO)[C@@H](O)[C@H](O)[C@@H]1O`, the activity, negative = inhibition is -16.5% [at 11.4 µM].
For `CCOc1ccccc1OCCOc1ccc(F)cc1`, the AC50 was 2820 nM (active).
As for `CC(C)(N)CO[C@H]1C[C@H]2CC[C@@]1(C)C2(C)C`, the activity, negative = inhibition was -8.25% [at 11.4 µM].
Consider `COC(=O)c1ccccc1NC(=O)c1ccc(Cn2cc(Cl)cn2)o1`, for which the AC50 was 1580 nM (active).
Take `Cc1ccc(C)n1CCN1CCN(CC(=O)Nc2cc(C(F)(F)F)ccc2Cl)CC1`: the half-maximal activity concentration (AC50) was 25100 nM (active).
Turning to `COc1ccc(S(=O)(=O)N2CCN(CC(=O)Nc3cc(OC)cc(OC)c3)CC2)cc1`, the AC50 is 22400 nM (active).
For `CC[N+](CC)(CC)CC(=O)Nc1c(C)cccc1C`, the “activity, negative = inhibition” value was 1.71%.
Same read-out and setting: next, `Cc1ccc2c(c1)nnn2C1CCN(S(=O)(=O)c2ccc(C(=O)N3C(C)CCCC3C)cc2)CC1` (centres undefined): -30.6%; `C[C@@H]1/C=C\CC(=O)OC[C@H](C)C(=O)N[C@@H](C)C(=O)OC1`: -0.299% [at 11.4 µM].
Same read-out and setting: as for `CCCOC(=O)c1ccc(NC(=O)c2cn(CC)c3nc(C)ccc3c2=O)cc1`, the figure is -22.5%.
Turning to `O=C1C2C3C=CC(C2C(=O)N1CN1CCOCC1)C1C2C(=O)N(CN4CCOCC4)C(=O)C2C31` (centres undefined), the activity, negative = inhibition was -7.11% [at 11.4 µM].
With `O=C(Nc1nc(-c2ccccc2)cs1)c1cccc([N+](=O)[O-])c1`, the AC50 is 1410 nM (active).
Same read-out and setting: next, `CC(=O)c1cccc(NC(=O)CSCc2ccccc2)c1`: 2000 nM (active).
In the case of `O=C(Cc1csc(Nc2nc(=S)[nH]c3ccccc23)n1)NCc1cccc(Cl)c1`, the AC50 was 4470 nM (active).
Consider `Nc1cc2c(nc3c4ccccc4c(N)cc3[n+]2-c2cccc3ccccc23)c2ccccc12` (tested in a mixture with another compound), for which the AC50 is 1260 nM (active).
With `COc1ccc(CC(=O)Nc2ccc(-c3noc(-c4cccc(OC)c4)n3)cc2)cc1`, the “activity, negative = inhibition” value was -14.6%.
As for `CS(=O)(=O)N1CCC[C@@]2(CCN(C(=O)Nc3cccc(C#N)c3)C2)C1`, the “activity, negative = inhibition” value is -14.8%.
In the case of `CC(C)=NOCc1ccc(-c2cc(-c3ccccc3)no2)cc1`, the “activity, negative = inhibition” value is -4.03% [at 11.4 µM].
On the same count and under the same terms, next, `O=C(O)c1cccc(CN2CCCCC2)c1`: -16.7% [at 11.4 µM]; `CCOC(=O)N1CCC(NC(=O)CS(=O)(=O)Cc2nc(-c3cccc(OC)c3)oc2C)CC1`: -39%.
For `CCN(c1nc(N)c(C(=O)N=C(N)N)nc1Cl)C(C)C`, the AC50 is 2000 nM (active).
On the same count and under the same terms, next, `Cc1noc(NS(=O)(=O)c2ccc(NC(=O)CC34CC5CC(CC(Br)(C5)C3)C4)cc2)c1C`: “inactive”.
In the case of `CC(=O)NC1(c2ccc(F)cc2)CCN(C(=O)Nc2ccc(F)cc2F)CC1`, the “activity, negative = inhibition” value is -6.47%.
Consider `CCOCCCn1cnc2c([nH]c3cc(OC)ccc32)c1=O`, for which the AC50 is 2000 nM (active).
On the same count and under the same terms, as for `COCCn1c(=O)c(-c2cccs2)nc2cnc(N(C)C)nc21`, the figure is 2000 nM (active).
The same measure, in the same setting: next, `COC(=O)c1cc(=O)n(C2CC2)c(=NC2CC2)s1`: 2000 nM (active).
